For assay [1], the system named is Wnt5a (protein binding on small-molecule microarray). Put plainly: Wnt5a binders on small-molecule microarray, primary screen, biophysical, 635/667 nm fluorescence (AID 1142).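 Note: fluorescence read at 667 nm with signal to noise per printed feature.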 The settings on record: 635 nm fluorescence, higher = more signal.
A short description of assay [2]: cell viability in Huh7 cells, primary screen, cytotoxicity control for HCV replication inhibitor project, CellTiter-Glo luminescence, basal, 48 h (AID 1143).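 Note: Huh7 hepatoma cells carrying a hepatitis C replication reporter with no stimulus; test concentration not given here.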 The settings on record: Huh7 HCV replicon, higher = more signal, called active from +8 up or from −8 down. (In general: ATP-based viability assays read luminescence as a measure of living cells.)
A short description of assay [3]: P. aeruginosa biofilm formation inhibitors, primary screen, PAO1 strain, BacTiter-Glo luminescence, LB-PBS (AID 1144). The settings on record: 12 h, higher = more signal.
Assay [4] in a line: CREB reporter modulators without forskolin, primary screen, cell-based, PC12, CRE-LacZ reporter, unstimulated (AID 1145). The settings on record: no forskolin, luminescence, 4.5 h, higher = more signal, called active from +8 up or from −8 down.
Assay [5] in a line: CREB reporter modulators under forskolin, primary screen, cell-based, PC12, CRE-LacZ reporter, forskolin-stimulated (AID 1146).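 Note: PC12 cells with 6xCRE LacZ reporter stimulated by forskolin 10 µM; beta-galactosidase reporter signal reflecting CREB driven transcription.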 The settings on record: luminescence, 4.5 h, higher = more signal, called active from +8 up or from −8 down.
The target of assay [6] is Streptavidin (Streptomyces avidinii) (UniProt P22629). Put plainly: streptavidin binders on small-molecule microarray, primary screen, artefact control for SMM compound annotation, biophysical, 635/667 nm fluorescence (AID 1147).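 Note: signal reflects streptavidin binding to arrayed compounds as a control protein.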 The settings on record: streptavidin binding, higher = more signal.
Assay [7] is described as follows: small-molecule binders of probe aInhba, primary screen, biochemical, small-molecule microarray, 635/667 nm fluorescence (AID 1148).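 Note: score merges 667nm spot fluorescence with signal-to-noise for antibody binding to printed compounds.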 The settings on record: higher = more signal.
Assay [8] deals with Torsin-1A (Homo sapiens) (UniProt O14656). Put plainly: torsin A binders from cell lysate, primary screen, small-molecule microarray, wild-type, 635/667 nm (AID 1149). The settings on record: COS7 hTOR1A-WT lysate, 635 nm fluorescence, higher = more signal.
For assay [9] the target is unchanged. Put plainly: small-molecule binders of mutant TOR1A in lysate, primary screen, cell lysate, small-molecule microarray, COS7 lysate, 635/667 nm fluorescence (AID 1150).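 Note: score pools 667 nm emission and signal to noise measuring lysate protein binding.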 The settings on record: COS7 hTOR1A mutant lysate, 635 nm fluorescence, higher = more signal.
Assay [10] has as its system Sonic hedgehog protein (Shh). Put plainly: small-molecule binders of Shh protein, primary screen, biochemical, small-molecule microarray, 635/667 nm fluorescence (AID 1151).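 Note: Shh protein binding to compounds spotted on small-molecule microarray slides; score combines spot fluorescence intensity with signal-to-noise across triplicate slides.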 The settings on record: small-molecule microarray binding, 635 nm fluorescence; higher = more signal.

Calls of active or inactive are those of the source. Unless noted, the rule behind the calls is not given here.

Sequence of Torsin-1A (Homo sapiens) (O14656 whole entry, looked up): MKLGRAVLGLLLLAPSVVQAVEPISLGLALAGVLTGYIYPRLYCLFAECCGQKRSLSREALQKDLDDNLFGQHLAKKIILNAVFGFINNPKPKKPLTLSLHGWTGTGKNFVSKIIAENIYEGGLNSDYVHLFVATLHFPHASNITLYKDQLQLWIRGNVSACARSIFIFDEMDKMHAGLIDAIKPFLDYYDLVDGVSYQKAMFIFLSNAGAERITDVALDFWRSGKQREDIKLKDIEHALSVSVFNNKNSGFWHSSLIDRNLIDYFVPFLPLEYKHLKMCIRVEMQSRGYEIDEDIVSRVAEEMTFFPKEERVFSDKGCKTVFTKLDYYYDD
Sequence of Streptavidin (Streptomyces avidinii) (P22629 whole entry, looked up): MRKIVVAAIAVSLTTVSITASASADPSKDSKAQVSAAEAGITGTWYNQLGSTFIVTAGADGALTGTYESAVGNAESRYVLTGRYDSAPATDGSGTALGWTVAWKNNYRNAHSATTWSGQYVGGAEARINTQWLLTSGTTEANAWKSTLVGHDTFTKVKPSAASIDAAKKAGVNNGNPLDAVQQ

Regarding `COc1ccc(CCNC(=O)[C@@]2(c3ccc([N+](=O)[O-])cc3)CC(=O)N(CC34CC5CC(CC(C5)C3)C4)[C@@H]2c2ccc(CO)cc2)cc1`, the composite z-score is 0.145 in assay [1]; 0.531 in [6]; 0.327 in [7]; 0.246 with Torsin-1A (Homo sapiens) [8]; 0.388 in the assay with Torsin-1A (Homo sapiens) [9]; 0.948 in assay [10]. For the same compound, the z-score in assay [2] is -5.75 (inactive); in assay [3], -1.36 (inactive); in assay [4], -0.062 (inactive); in assay [5], 0.164 (inactive).
Regarding `CC(C)N1C(=O)[C@@]2(c3ccc([N+](=O)[O-])cc3)CC(=O)N(CC34CC5CC(CC(C5)C3)C4)[C@@H]2c2ccc(CO)cc21`, the composite z-score in assay [1] was -0.61; in assay [6] it was -0.842; in assay [7], 0.195; with Torsin-1A (Homo sapiens) [8], -1.81; in the assay with Torsin-1A (Homo sapiens) [9], -0.858; in [10] it was 0.453. Also, the z-score was -0.36 (inactive) in assay [2], -0.292 (inactive) in assay [3], 0.452 (inactive) in [4] and -0.41 (inactive) in assay [5].
`C=CCNC(=O)[C@@H]1[C@H]2C(=O)O[C@H](c3ccccc3)[C@H](c3ccccc3)N2[C@H](c2ccc(O)cc2)[C@@]12C(=O)N(C(=O)OCCOC)c1ccccc12`: the composite z-score is 0.0795 in [1]; 1.56 in assay [6]; -0.0375 in [7]; 0.677 with Torsin-1A (Homo sapiens) [8]; 0.76 with Torsin-1A (Homo sapiens) [9]; 0.951 in assay [10]. The z-score in assay [2] is -4.99 (inactive); in [3] it was -0.848 (inactive); in assay [4], 1.04 (inactive); in [5], -0.0406 (inactive).
In the case of `CCCCCN1CC=CC23O[C@@H]4/C=C\CCC(C)OC(=O)C4[C@H]2C(=O)N(CCCCCO)[C@@H]3C1=O` (stereo not given in full), the composite z-score in [1] was -1.01; in assay [6] it was -1.33; in assay [7], -0.182; in the assay with Torsin-1A (Homo sapiens) [8], -0.798; with Torsin-1A (Homo sapiens) [9], 0.815; in assay [10], -0.0084. Besides, the z-score in [2] is 0.292 (inactive); in assay [3] it was -1.35 (inactive); in assay [4], -0.492 (inactive); in assay [5], 0.069 (inactive).
`CCOC(=O)C[C@H]1[C@H](OC(=O)c2ccc(-c3ccccc3)cc2)[C@@H](NC(=O)Cc2ccc(OC)cc2)c2cc(OCCCO)ccc2N1C(=O)c1ccc2ccccc2n1`: the composite z-score in assay [1] was 0.163; in [6], 0.8; in assay [7] it was -0.0468; with Torsin-1A (Homo sapiens) [8], 0.33; with Torsin-1A (Homo sapiens) [9], -0.0342; in assay [10] it was -0.525. In addition, the z-score is 0.429 (inactive) in [2], 0.26 (inactive) in assay [3], -0.0529 (inactive) in assay [4] and -0.489 (inactive) in assay [5].
Turning to `[N-]=[N+]=NCc1ccccc1[C@H]1OC(c2ccc(OCCCO)cc2)=N[C@@]1(CCS(=O)(=O)c1ccccc1)C(=O)N1CCOCC1`, the composite z-score in [1] is 1.03; in assay [6], 1.62; in [7], 0.556; with Torsin-1A (Homo sapiens) [8] it was 1.7; in the assay with Torsin-1A (Homo sapiens) [9], 1.85; in [10], -0.164. In addition, the z-score in assay [2] was -0.865 (inactive); in assay [3] it was 0.164 (inactive); in assay [4], 0.526 (inactive); in assay [5], 0.363 (inactive).
On to `O=C1N(CCS(=O)(=O)c2ccccc2)Cc2ccccc2[C@H]2OC(c3ccc(OCCCO)cc3)=N[C@@]12CCS(=O)(=O)c1ccccc1`, for which the composite z-score in [1] was 1.05; in assay [6], 0.421; in assay [7], 0.0831; with Torsin-1A (Homo sapiens) [8] it was 0.307; with Torsin-1A (Homo sapiens) [9], -0.0941; in assay [10] it was 0.806. For the same compound, the z-score is -1.07 (inactive) in assay [2], -0.447 (inactive) in [3], 0.881 (inactive) in assay [4] and -1.33 (inactive) in [5].

(Values after PubChem BioAssay.)
